Reference: PubChem BioAssay (Tox21)
Records with an inconclusive call do not appear. Where a call stands in place of a potency, no number is given. Values without a mark were called inactive. The source made the active and inactive calls. Calls come from the whole dose curve.

Assay: qHTS assay to identify small molecule agonists of H2AX - cell viability counter screen (AID 1224847); note: nearly all actives have a fitted effect of over 30% in size;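 for activity change, negative = cytotoxicity: wild-type CHO-K1 cells; top concentration of the series differs between compounds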
Conditions: CHO-K1 viability, CellTiter-Glo luminescence, 3 h; series mostly up to 154 µM
Procedure, shortened: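 After overnight plating of 1000 CHO-K1 cells per well, a 15-concentration compound series was applied for 3 hr at 37C. Luminescence from CellTiter-Glo, read following 30 min at room temperature, reflected cell viability.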
Potency is the fitted concentration of half-maximal effect.

Which activity change, negative = cytotoxicity does the source give for C/C(=C(\CCOP(=O)(O)O)SC(=O)c1ccccc1)N(C=O)Cc1cnc(C)nc1N here?
Its activity change, negative = cytotoxicity is 0.972% [at 14 µM].

For CC1=CC=C(C(C)C)CC1, which Potency is on record?
The Potency was “inactive”.

For CCC(C)O (stereo not given), which Potency is on record?
Its Potency is “inactive”.

Which Potency does the source give for COC(=O)c1ccc(I)cc1S(=O)(=O)NC(=O)Nc1nc(C)nc(OC)n1 here?
Its Potency is “inactive”.

Which Potency does the source give for O[C@@H](COc1cccc2ncccc12)CN1CCN(C2c3ccccc3[C@@H]3[C@H](c4ccccc42)C3(F)F)CC1 (stereo not given in full) here?
The Potency was “inactive”.

For CC(=O)NO, which Potency is on record?
Its Potency is “inactive”.

Which Potency does the source give for CCCC(=O)Nc1ccc(O)c(C(C)=O)c1 here?
Its Potency is “inactive”.

With CCCCC(=O)OCC(=O)[C@H]1[C@H](C)C[C@H]2[C@@H]3C[C@H](F)C4=CC(=O)C=C[C@]4(C)[C@@]3(F)[C@@H](O)C[C@@]21C as the molecule, how does the Potency read?
Its Potency is “inactive”.

With CCN(CC)c1ccc(C(=C2C=CC(=[N+](CC)CC)C=C2)c2cc(S(=O)(=O)O)ccc2S(=O)(=O)[O-])cc1 as the molecule, how does the Potency read?
The Potency was 22 µM (active).

Which Potency does the source give for O=[N+]([O-])c1cccc(S(=O)(=O)O)c1 here?
The Potency was 45.7 µM (active).

Which activity change, negative = cytotoxicity does the source give for Brc1c2ccccc2c(Br)c2ccccc12 here?
The activity change, negative = cytotoxicity was 5.06% [at 14 µM].

With CC1(c2ccccc2)OC(C(=O)O)=CC1=O (stereo not given) as the molecule, how does the Potency read?
Its Potency is “inactive”.

For CN(C)c1ccc(/C=C/c2ccc([N+](=O)[O-])cc2)cc1, which activity change, negative = cytotoxicity is on record?
Its activity change, negative = cytotoxicity is -2.45% [at 14 µM].

With CCCn1cnc2c1c(=O)n(CCCCC(C)=O)c(=O)n2C as the molecule, how does the Potency read?
The Potency was “inactive”.

For CN(C)CCN(Cc1ccccc1)c1ccccn1, which Potency is on record?
The Potency was “inactive”.

With C[C@H]1C[C@H]2[C@@H]3CCC4=CC(=O)C=C[C@]4(C)[C@@]3(Cl)[C@@H](O)C[C@]2(C)[C@@]1(O)C(=O)CO as the molecule, how does the Potency read?
Its Potency is “inactive”.

For NCCCN1CCOCC1, which Potency is on record?
The Potency was “inactive”.

With COc1cc(C(=O)OCCCN2CCCN(CCCOC(=O)c3cc(OC)c(OC)c(OC)c3)CC2)cc(OC)c1OC as the molecule, how does the Potency read?
The Potency was “inactive”.

With COc1cc(Cl)ccc1Oc1ccc(Cl)cc1Cl as the molecule, how does the Potency read?
The Potency was 97.9 µM (active).

With Nc1ncn([C@H]2C[C@H](O)[C@@H](CO)O2)c(=O)n1 as the molecule, how does the Potency read?
Its Potency is “inactive”.

For CCCCC(CC)COC(=O)CCCCCCCCC(=O)OCC(CC)CCCC (stereo not given), which Potency is on record?
Its Potency is “inactive”.

For CCN(CC)c1ccc2c(-c3ccccc3C(=O)O)c3ccc(=[N+](CC)CC)cc-3oc2c1, which Potency is on record?
The Potency was 40.1 µM (active).

With S=C([S-])NCCNC(=S)[S-].[Mn+2] as the molecule, how does the Potency read?
Its Potency is “inactive”.

With CCCCCCOC(=O)NC(=N)c1ccc(NCc2nc3cc(C(=O)N(CCC(=O)OCC)c4ccccn4)ccc3n2C)cc1 as the molecule, how does the Potency read?
The Potency was “inactive”.

With CCc1cc(C2=C(C(=O)O)N(c3ccccc3C(F)(F)F)S(=O)(=O)c3ccccc32)cc2c1OCO2 as the molecule, how does the Potency read?
The Potency was “inactive”.
